Test results from PubChem BioAssay AID1159580 (chemical genetic matrix, 2015).
Among all 5,500 compounds or so, about 2,000 (36%) were called active. Inconclusive results (about 18%) are left out. Cut-off read from the data, not from the text of the source: active = normalized growth mostly below about 0.91 (no sharp cut-off); inconclusive = no clear call, values can overlap the other calls; inactive = mostly above about 0.92. The list shows a part of the results.

Test: chemical genetic growth profiling, strain panel (AID 1159580);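 note: tested at 20 µM; growth read once vehicle control cultures reached saturation at 30 °C; 1 = growth at the plate median or of vehicle wells; lower values mean less growth of the strain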
Conditions: S. cerevisiae deletion strains, growth OD

Measured: normalized growth

O=C(/C=C/c1ccc(O)cc1)c1ccccc1O
active: locus YAL021C, strain ccr4, active compounds read low 0.762 | locus YAL026C, strain drs2, active compounds read low 0.359 | locus YAL030W, strain snc1, active compounds read low 0.359 | locus YBL061C, strain skt5, active compounds read low 0.366 | locus YBR009C, strain hhf1, active compounds read low 0.25 | locus YBR023C, strain chs3, active compounds read low 0.452 | locus YBR171W, strain sec66, active compounds read low 0.774 | locus YBR231C, strain swc5, active compounds read low 0.382 | locus YBR279W, strain paf1, active compounds read low 0.423 | locus YCL011C, strain gbp2, active compounds read low 0.366 | locus YCL016C, strain dcc1, active compounds read low 0.446 | locus YCL061C, strain MRC1, active compounds read low 0.484 | locus YCL069W, strain vba3, active compounds read low 0.256 | locus YCR088W, strain abp1, active compounds read low 0.639 | locus YDL005C, strain med2, active compounds read low 0.759 | locus YDL040C, strain nat1, active compounds read low 0.683 | locus YDR001C, strain nth1, active compounds read low 0.552 | locus YDR069C, strain doa4, active compounds read low 0.859 | locus YDR137W, strain rgp1, active compounds read low 0.255 | locus YDR159W, strain sac3, active compounds read low 0.305 | locus YDR195W, strain ref2 1.15 [resistant] | locus YDR297W, strain sur2, active compounds read low 0.554 | locus YDR334W, strain swr1, active compounds read low 0.301 | locus YDR335W, strain msn5, active compounds read low 0.382 | locus YDR392W, strain spt3, active compounds read low 0.103 | locus YEL003W, strain gim4, active compounds read low 0.236 | locus YEL037C, strain rad23, active compounds read low 0.667 | locus YEL061C, strain CIN8 (second series), active compounds read low 0.175 | locus YER015W, strain faa2, active compounds read low 0.469 | locus YER016W, strain bim1, active compounds read low 0.478 | locus YER111C, strain swi4, active compounds read low 0.126 | locus YER155C, strain BEM2 (second series), active compounds read low 0.128 | locus YFR010W, strain ubp6, active compounds read low 0.768 | locus YGL167C, strain pmr1, active compounds read low 0.703 | locus YGL173C, strain kem1, active compounds read low 0.585 | locus YGL227W, strain vid30, active compounds read low 0.169 | locus YGL240W, strain doc1, active compounds read low 0.453 | locus YGL253W, strain hxk2, active compounds read low 0.2 | locus YHR013C, strain ard1, active compounds read low 0.441 | locus YHR027C, strain rpn1, active compounds read low 0.624 | locus YHR030C, strain SLT2, active compounds read low 0.0955 | locus YHR079C, strain IRE1, active compounds read low 0.119 | locus YHR142W, strain chs7, active compounds read low 0.14 | locus YJL092W, strain hpr5, active compounds read low 0.586 | locus YJL095W, strain BCK1 (second series), active compounds read low 0.202 | locus YJL095W, strain BCK1, active compounds read low 0.105 | locus YJL115W, strain asf1, active compounds read low 0.684 | locus YJL129C, strain trk1, active compounds read low 0.463 | locus YJL154C, strain vps35, active compounds read low 0.582 | locus YJL164C, strain tpk1, active compounds read low 0.275 | locus YJL166W, strain qcr8, active compounds read low 0.228 | locus YJL187C, strain SWE1, active compounds read low 0.355 | locus YJR066W, strain TOR1, active compounds read low 0.0115 | locus YKL160W, strain elf1, active compounds read low 0.229 | locus YKR026C, strain gcn3, active compounds read low 0.759 | locus YKR091W, strain srl3, active compounds read low 0.71 | locus YLL001W, strain dnm1, active compounds read low 0.488 | locus YLL026W, active compounds read low 0.325 | locus YLL041C, strain sdh2, active compounds read low 0.499 | locus YLR027C, strain aat2, active compounds read low 0.271 | locus YLR113W, strain HOG1, active compounds read low 0.125 | locus YLR221C, strain rsa3, active compounds read low 0.229 | locus YLR258W, strain gsy2, active compounds read low 0.426 | locus YLR262C, strain YPT6 (second series), active compounds read low 0.301 | locus YLR320W, strain mms22, active compounds read low 0.145 | locus YLR342W, strain FKS1, active compounds read low 0.315 | locus YLR357W, strain rsc2, active compounds read low 0.726 | locus YLR370C, strain arc18, active compounds read low 0.713 | locus YLR384C, strain iki3, active compounds read low 0.761 | locus YML120C, strain ndi1, active compounds read low 0.246 | locus YMR058W, strain fet3, active compounds read low 0.383 | locus YMR125W, strain sto1, active compounds read low 0.171 | locus YMR129W, active compounds read low 0.656 | locus YMR205C, strain PFK2, active compounds read low 0.248 | locus YMR231W, strain pep5, active compounds read low 0.529 | locus YNL071W, strain lat1, active compounds read low 0.0982 | locus YNL183C, strain NPR1, active compounds read low 0.00476 | locus YNL209W, strain ssb2, active compounds read low 0.652 | locus YNL248C, strain rpa49, active compounds read low 0.379 | locus YNL322C, strain KRE1 (second series), active compounds read low 0.506 | locus YNR049C, strain mso1, active compounds read low 0.569 | locus YOR001W, strain rrp6, active compounds read low 0.385 | locus YOR070C, strain gyp1, active compounds read low 0.331 | locus YOR080W, strain dia2, active compounds read low 0.766 | locus YOR083W, strain WHI5, active compounds read low 0.366 | locus YOR106W, strain vam3, active compounds read low 0.321 | locus YOR231W, strain MKK1, active compounds read low 0.102 | locus YOR265W, strain rbl2, active compounds read low 0.584 | locus YOR270C, strain vph1, active compounds read low 0.285 | locus YOR290C, strain snf2, active compounds read low 0.214 | locus YPL051W, strain arl3, active compounds read low 0.325 | locus YPL078C, strain atp4, active compounds read low 0.256 | locus YPL106C, strain sse1, active compounds read low 0.609 | locus YPL240C, strain hsp82, active compounds read low 0.325 | locus YPL256C, strain CLN2, active compounds read low 0.103
